Out of some 310,000 compounds screened, about 14,000 (4.5%) showed an effect of 50% or more. The effect is printed as a negative number. The list comes from a sample in which strong results are over-represented; it also holds similar structures and randomly drawn compounds.
Molecular target: human ether-à-go-go-related gene (hERG) potassium channel (human, UniProt Q12809)
Assay: primary screen, population patch clamp on CHO cells stably expressing hERG; higher = less effect of the substance
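Also: peak tail current of the secondary pulse compared with the same well before compound.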

Sequence of human ether-à-go-go-related gene (hERG) potassium channel (Q12809 whole entry, looked up): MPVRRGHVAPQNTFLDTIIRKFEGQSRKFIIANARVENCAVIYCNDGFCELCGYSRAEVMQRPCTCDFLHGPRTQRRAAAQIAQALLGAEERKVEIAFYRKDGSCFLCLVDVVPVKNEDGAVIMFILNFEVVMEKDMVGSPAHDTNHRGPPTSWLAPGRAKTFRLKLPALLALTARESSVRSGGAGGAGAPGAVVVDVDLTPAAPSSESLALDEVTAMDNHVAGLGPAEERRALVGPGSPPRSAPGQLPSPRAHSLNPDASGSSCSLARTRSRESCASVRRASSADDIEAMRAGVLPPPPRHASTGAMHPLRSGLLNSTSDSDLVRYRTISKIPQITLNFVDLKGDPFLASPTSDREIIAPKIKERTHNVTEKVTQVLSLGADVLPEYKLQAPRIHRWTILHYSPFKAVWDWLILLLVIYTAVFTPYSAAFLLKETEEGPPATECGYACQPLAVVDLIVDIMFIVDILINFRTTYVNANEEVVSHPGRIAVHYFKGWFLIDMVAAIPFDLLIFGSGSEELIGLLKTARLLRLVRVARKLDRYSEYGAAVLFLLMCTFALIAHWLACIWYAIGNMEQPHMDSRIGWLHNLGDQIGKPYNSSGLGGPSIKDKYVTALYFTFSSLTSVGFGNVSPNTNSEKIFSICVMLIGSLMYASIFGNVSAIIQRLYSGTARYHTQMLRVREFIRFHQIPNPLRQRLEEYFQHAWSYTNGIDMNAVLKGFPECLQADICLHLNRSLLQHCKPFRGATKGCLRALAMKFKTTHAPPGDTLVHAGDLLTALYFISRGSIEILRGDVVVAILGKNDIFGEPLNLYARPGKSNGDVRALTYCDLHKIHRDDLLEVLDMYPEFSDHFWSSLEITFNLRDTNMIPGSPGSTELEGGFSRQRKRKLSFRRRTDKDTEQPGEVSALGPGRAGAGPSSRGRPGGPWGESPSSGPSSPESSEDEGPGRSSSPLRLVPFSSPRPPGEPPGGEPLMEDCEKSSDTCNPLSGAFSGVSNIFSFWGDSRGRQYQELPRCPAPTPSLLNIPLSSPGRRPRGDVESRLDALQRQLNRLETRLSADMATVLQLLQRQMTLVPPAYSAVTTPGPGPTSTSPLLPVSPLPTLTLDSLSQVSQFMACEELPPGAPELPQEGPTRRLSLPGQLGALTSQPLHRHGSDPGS

Question: With `CC(C)CCn1c(=O)c2ccccc2n2c(CCC(=O)NC3CCN(Cc4ccccc4)CC3)nnc12` as the molecule, how does the “hERG current change (%, negative = inhibition) at 10uM” value read?
Answer: The value was -49.6%.

Question: For `COc1cccc(OC)c1OCCN1CCN(C(c2ccccc2)c2ccccc2)CC1`, which “hERG current change (%, negative = inhibition) at 10uM” value is on record?
Answer: The value was -72.7%.

Question: For `O=C(NCCc1nc2ccccc2[nH]1)c1cc([N+](=O)[O-])cc([N+](=O)[O-])c1`, which “hERG current change (%, negative = inhibition) at 10uM” value is on record?
Answer: Its value is -8.57%.

Question: With `O=C(Nc1ccc2c(c1)CCC2)C1CCN(c2c3c(nc4ncnn24)CCC3)CC1` as the molecule, how does the “hERG current change (%, negative = inhibition) at 10uM” value read?
Answer: The value was -73.1%.

Question: Which “hERG current change (%, negative = inhibition) at 10uM” value does the source give for `CCOC(=O)C1CCN(c2nc3ccccc3nc2C(C#N)C(=O)OC(C)COC)CC1` (stereo not drawn) here?
Answer: Its value is -13.9%.

Question: `CN1CCN(C(=O)c2sc(=S)n(-c3ccccc3)c2N)CC1` was tested. Which “hERG current change (%, negative = inhibition) at 10uM” value did it give?
Answer: Its value is -10.2%.

Question: Which “hERG current change (%, negative = inhibition) at 10uM” value does the source give for `O=C(COC(=O)c1ccc([N+](=O)[O-])s1)Nc1ncc(C(F)(F)F)cc1Cl` here?
Answer: The value was -63%.

Question: With `COC(=O)N1CCN(c2ccc(Cl)c(Cl)c2)CC1` as the molecule, how does the “hERG current change (%, negative = inhibition) at 10uM” value read?
Answer: The value was -1.86%.

Question: `CCC(C)(C)n1nnnc1C(c1ccc(C)cc1)N1CCN(C(=O)c2ccco2)CC1` (stereo not drawn) was tested. Which “hERG current change (%, negative = inhibition) at 10uM” value did it give?
Answer: The value was -45.8%.

Question: How did the “hERG current change (%, negative = inhibition) at 10uM” value turn out when `Cc1occc1C(=O)Nc1ccc2c(c1)OCO2` was run?
Answer: Its value is -7.71%.

Question: How did the “hERG current change (%, negative = inhibition) at 10uM” value turn out when `CCOc1ccccc1CN1CCCC(C(=O)c2ccc(OC)c(OC)c2)C1` (stereo not drawn) was run?
Answer: The value was -74.2%.

Question: Which “hERG current change (%, negative = inhibition) at 10uM” value does the source give for `C=CCn1c(O)c(N=Nc2c(C)n(C)n(-c3ccccc3)c2=O)c(=O)[nH]c1=S` here?
Answer: The value was -1.57%.

Question: How did the “hERG current change (%, negative = inhibition) at 10uM” value turn out when `COc1ccc(/C(O)=C2/C(=O)C(=O)N(CCN(C)C)C2c2ccc(C)cc2)cc1Cl` (stereo not drawn) was run?
Answer: Its value is 5.16%.

Question: How did the “hERG current change (%, negative = inhibition) at 10uM” value turn out when `Cc1cc(C)c[n+](CC(=O)c2c(C)cc(C)c([N+](=O)[O-])c2C)c1.[Br-]` was run?
Answer: The value was -68.6%.

Question: With `CSc1nc(Cc2ccc(Cl)cc2)nc2ccccc12` as the molecule, how does the “hERG current change (%, negative = inhibition) at 10uM” value read?
Answer: The value was -16.7%.

Question: How did the “hERG current change (%, negative = inhibition) at 10uM” value turn out when `O=C(CN1CCN(Cc2ccccc2)CC1)Nc1ccc(Cl)cc1` was run?
Answer: Its value is -68.4%.

Question: For `Cc1ccc(S(=O)(=O)N2CCC(C(=O)Nc3ccc(C(C)C)cc3)CC2)cc1`, which “hERG current change (%, negative = inhibition) at 10uM” value is on record?
Answer: The value was -11.5%.

Question: With `COC(=O)c1ccc(NC(=S)N2CCC(C(N)=O)CC2)cc1` as the molecule, how does the “hERG current change (%, negative = inhibition) at 10uM” value read?
Answer: The value was 12.2%.

Question: Which “hERG current change (%, negative = inhibition) at 10uM” value does the source give for `CCOc1ccc(CNC(=O)C2CCN(c3nn4c(=O)cc(C)nc4s3)CC2)cc1` here?
Answer: The value was -45.8%.

Question: For `Cc1ccc(C(=O)N2CCOCC2)cc1Cl`, which “hERG current change (%, negative = inhibition) at 10uM” value is on record?
Answer: Its value is 2.91%.

Question: With `COC(=O)c1c(NC(=O)Cc2ccccc2)sc2c1CCN(C(C)C)C2.Cl` as the molecule, how does the “hERG current change (%, negative = inhibition) at 10uM” value read?
Answer: Its value is -61.4%.

Question: Which “hERG current change (%, negative = inhibition) at 10uM” value does the source give for `COc1ccc(COC(=O)Nc2c(SC)nsc2SC)cc1` here?
Answer: The value was 11.5%.

Question: Which “hERG current change (%, negative = inhibition) at 10uM” value does the source give for `CCn1cc(CN2CCC(n3nccc3NC(=O)CCc3ccccc3)CC2)cn1` here?
Answer: The value was 2.28%.

Question: For `Cc1ccc(NC(=S)NCCc2c[nH]c3ccccc23)cc1`, which “hERG current change (%, negative = inhibition) at 10uM” value is on record?
Answer: Its value is -1.12%.

Question: For `Cc1ccccc1OCCNC(=O)CSc1ccc(C(F)(F)F)cc1[N+](=O)[O-]`, which “hERG current change (%, negative = inhibition) at 10uM” value is on record?
Answer: Its value is 10.6%.

Question: How did the “hERG current change (%, negative = inhibition) at 10uM” value turn out when `CCOC(NC(=O)c1ccccc1)C(NC(=O)c1ccccc1)OCC` (stereo not drawn) was run?
Answer: The value was -0.069%.

Question: `Cc1ccc(S(=O)(=O)C2(C(=O)NCc3ccccc3Cl)CC2)cc1` was tested. Which “hERG current change (%, negative = inhibition) at 10uM” value did it give?
Answer: The value was -15.2%.

Question: `COc1cc(OC)c(C2Nc3cccc4cccc(c34)N2)c(OC)c1` was tested. Which “hERG current change (%, negative = inhibition) at 10uM” value did it give?
Answer: The value was 6.67%.

Question: How did the “hERG current change (%, negative = inhibition) at 10uM” value turn out when `CCSc1sccc1C1C(C#N)=C(N)N(c2cccnc2)C2=C1C(=O)CCC2` (stereo not drawn) was run?
Answer: The value was -31.5%.

Question: How did the “hERG current change (%, negative = inhibition) at 10uM” value turn out when `O=C(Cc1ccccc1)NC1CCN(C(=O)c2ccc([N+](=O)[O-])cc2)CC1` was run?
Answer: Its value is -47.7%.

Question: `O=C(NCCc1ccc(F)cc1)c1ccc2c(=O)n3c(nc2c1)CCC3` was tested. Which “hERG current change (%, negative = inhibition) at 10uM” value did it give?
Answer: The value was -45.7%.

Question: Which “hERG current change (%, negative = inhibition) at 10uM” value does the source give for `CSCCC(=O)N1CCCC(N(C)CCc2ccccc2)C1` (stereo not drawn) here?
Answer: Its value is -56.8%.

Question: For `COc1ccc2c(c1)CC/C(=C\c1ccc(C)o1)C2=O`, which “hERG current change (%, negative = inhibition) at 10uM” value is on record?
Answer: The value was 8.29%.

Question: With `COc1ccccc1N1CCN(C2CCCN(Cc3ccccc3OCCO)C2)CC1` (stereo not drawn) as the molecule, how does the “hERG current change (%, negative = inhibition) at 10uM” value read?
Answer: Its value is -25.5%.

Question: For `O=C(NCC1CCCN(Cc2cccc(F)c2)C1)c1cccc2ccccc12` (stereo not drawn), which “hERG current change (%, negative = inhibition) at 10uM” value is on record?
Answer: The value was -17.6%.

Question: Which “hERG current change (%, negative = inhibition) at 10uM” value does the source give for `CN(C)CCN(C(=O)C1=COCCO1)c1nc2ccc(F)cc2s1.Cl` here?
Answer: The value was -73%.

Question: Which “hERG current change (%, negative = inhibition) at 10uM” value does the source give for `Fc1ccc(-c2nnc(Cc3ccc(Cl)cc3)o2)cc1` here?
Answer: Its value is -16.7%.

Question: With `CCc1ccc2nc(N(CCCN(C)C)C(=O)c3ccc(S(=O)(=O)N(C)C4CCCCC4)cc3)sc2c1.Cl` as the molecule, how does the “hERG current change (%, negative = inhibition) at 10uM” value read?
Answer: Its value is 8.35%.

Question: `O=C(CCN1CCN(Cc2ccccc2)CC1)NNC(=O)Nc1cccc(Cl)c1` was tested. Which “hERG current change (%, negative = inhibition) at 10uM” value did it give?
Answer: The value was -47%.

Question: For `CC(C)(C)N1[C@@H](CC(=O)O)c2cc(C(F)(F)F)ccc2S1(=O)=O`, which “hERG current change (%, negative = inhibition) at 10uM” value is on record?
Answer: Its value is 11.2%.

Question: With `Cc1ccc(C(=O)NC(C(=O)NC2CCCC2)c2ccccc2)cc1` (stereo not drawn) as the molecule, how does the “hERG current change (%, negative = inhibition) at 10uM” value read?
Answer: Its value is 15%.

Question: Which “hERG current change (%, negative = inhibition) at 10uM” value does the source give for `CN(Cc1ccccn1)C(=O)CC1C(=O)NCCN1Cc1ccc(F)cc1Cl` (stereo not drawn) here?
Answer: The value was 16.4%.

Question: `COC(=O)c1ccc(/C=C2\Oc3ccccc3NC2=O)cc1` was tested. Which “hERG current change (%, negative = inhibition) at 10uM” value did it give?
Answer: The value was 15.5%.

Question: For `COCCCNC(=O)c1cn(-c2cccc(OC)c2)c(=O)c2ccccc12`, which “hERG current change (%, negative = inhibition) at 10uM” value is on record?
Answer: The value was 18.1%.

Question: How did the “hERG current change (%, negative = inhibition) at 10uM” value turn out when `CCN(CC)CCCNC(=O)c1c(O)c2ccccc2n(Cc2ccccc2)c1=O.Cl` was run?
Answer: The value was -63.8%.

From PMC4336329 (PLoS ONE, 2015)
